Laboratory results from PubChem BioAssay (Tox21).
Results filed as inconclusive are left out. Entries that show only a call come without a potency. Unmarked numbers belong to inactive results. Calls of active or inactive are those of the source. Calls follow the shape of the dose curve; as a rule, active = well fitted cell-killing curve with a large enough effect in the repeat runs; inconclusive = weak or mixed curves, or effect the other way; inactive = flat fitted curve, though single readings scatter.

Columns and labels:
[1] = cAMP Responsive Elements (CRE) small molecule antagonists, cell-based qHTS assay: qHTS cell viability counter screen (AID 2060913); details: CRE-bla HEK293T viability, CellTiter-Glo luminescence, 5 h; series mostly up to 92.4 µM; also: nearly all actives have a fitted effect of over 40% in size
How it was run: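 Steps: cells plated and held 18 hrs at 37 C/5% CO2; compounds and NKH477 (0.25 uM final) added; 3 hrs incubation; reporter substrate read; CellTiter-Glo added to measure cytotoxicity by luminescence.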

[2] = cAMP Responsive Elements (CRE) small molecule agonists, cell-based qHTS assay: qHTS cell viability counter screen (AID 2060914); details: CRE-bla HEK293T viability, CellTiter-Glo luminescence, 5 h; series mostly up to 92.4 µM;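 also: viability read after 3 h of compound exposure; nearly all actives have a fitted effect of over 50% in size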
How it was run: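 Cytotoxicity counter screen multiplexed with the CRE-bla reporter assay in HEK 293T cells: 3 h compound exposure at 37 °C, followed by CellTiter-Glo luminescence measured in the same wells.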
Potency is read from the fitted curve at half-maximal effect.

| SMILES | Potency [1] | Potency [2] | viability change, negative = cytotoxic [1] | activity change, negative = cytotoxicity [2] |
| --- | --- | --- | --- | --- |
| Cc1cc(Cl)ccc1N | inactive | inactive | – | – |
| C=CCCl | inactive | inactive | – | – |
| CCOP(=S)(Oc1ccc([N+](=O)[O-])cc1)c1ccccc1 (configuration not stated) | inactive | inactive | – | – |
| CCCCc1c(C)nc(NCC)[nH]c1=O | inactive | inactive | – | – |
| CC(C)N(Cc1ccccc1)C(=O)C(C)(C)C | inactive | inactive | – | – |
| O=[N+]([O-])c1cc(Cl)c(Cl)cc1Cl | inactive | inactive | – | – |
| CN(CCO)CCO | inactive | inactive | – | – |
| COP(=O)(OC)C(O)C(Cl)(Cl)Cl (configuration not stated) | inactive | inactive | – | – |
| CC(C)(C#N)N=NC(C)(C)C#N | inactive | inactive | – | – |
| O=C(Oc1ccc(Br)cc1)N1CCN2CCC1CC2 | inactive | inactive | – | – |
| CCOC(=O)C(SP(=S)(OC)OC)c1ccccc1 (configuration not stated) | inactive | inactive | – | – |
| Clc1c(Cl)c(Cl)c(Cl)c(Cl)c1Cl | – | – | 2.46% [at 8.39 µM] | 9.47% [at 8.39 µM] |
| CN1C(=O)COc2c(C(=O)NC3CN4CCC3CC4)cc(Cl)cc21 (configuration not stated) | inactive | inactive | – | – |
| O=C(O)CCCCCCNC1c2ccccc2CCc2ccccc21 | inactive | inactive | – | – |
| Nc1ccc(Cl)c(Cl)c1 | inactive | inactive | – | – |
| c1ccoc1 | inactive | inactive | – | – |
| C[C@@H]1CC[C@@]2(OC1)O[C@H]1[C@@H](O)[C@H]3[C@@H]4CC[C@H]5C[C@@H](O[C@@H]6O[C@H](CO)[C@H](O[C@@H]7O[C@H](CO)[C@@H](O)[C@H](O[C@@H]8OC[C@@H](O)[C@H](O)[C@H]8O)[C@H]7O[C@@H]7O[C@H](CO)[C@@H](O)[C@H](O[C@@H]8O[C@H](CO)[C@@H](O)[C@H](O)[C@H]8O)[C@H]7O)[C@H](O)[C@H]6O)[C@H](O)C[C@]5(C)[C@H]4CC[C@]3(C)[C@H]1[C@@H]2C | 32.5 µM (active) | 29 µM (active) | – | – |
| Oc1ccc2[nH]cc(CCCCN3CC=C(c4ccccc4)CC3)c2c1 | inactive | inactive | – | – |
| CC(O)C#N (configuration not stated) | inactive | inactive | – | – |
| CN1C[C@H](CNC(=O)OCc2ccccc2)C[C@@H]2c3cccc4c3c(cn4C)C[C@H]21 | inactive | inactive | – | – |
| C=CC(=O)OCC(C)C | inactive | inactive | – | – |

| SMILES | Potency [1] | Potency [2] | viability change, negative = cytotoxic [1] | activity change, negative = cytotoxicity [2] |
| --- | --- | --- | --- | --- |
| O=[N+]([O-])[O-].[Tl+] | inactive | inactive | – | – |
| NCC(O)c1ccc(O)cc1 (configuration not stated) | inactive | inactive | – | – |
| ClC1=C(Cl)[C@]2(Cl)[C@@H]3[C@@H]4C[C@@H]([C@H]5O[C@@H]45)[C@@H]3[C@@]1(Cl)C2(Cl)Cl | 54.5 µM (active) | 61.1 µM (active) | – | – |
| Clc1ccc(CSC(Cn2ccnc2)c2ccc(Cl)cc2Cl)cc1 (configuration not stated) | inactive | inactive | – | – |
| [Cl-].[Cl-].[Cl-].[Fe+3] | inactive | inactive | – | – |
| CC(Cc1ccccc1)NCCCCl (configuration not stated) | inactive | inactive | – | – |
| O=C([O-])c1ccccn1.O=C([O-])c1ccccn1.O=C([O-])c1ccccn1.[Cr+3] | inactive | inactive | – | – |
| Cc1cccc(C)c1N | inactive | inactive | – | – |
| CC(C)(OO)c1ccccc1 | inactive | inactive | – | – |
| BrCCCCCCBr | inactive | inactive | – | – |
| O=C(Cl)c1ccccc1F | inactive | inactive | – | – |
| CC(COc1ccc(Oc2ccccc2)cc1)Oc1ccccn1 (configuration not stated) | inactive | inactive | – | – |
| C[C@]12CCC(=O)C=C1CC[C@@H]1[C@@H]2CC[C@@]2(C)[C@H]1CC[C@]2(C)O | inactive | inactive | – | – |
| CN1COCN(Cc2cnc(Cl)s2)/C1=N\[N+](=O)[O-] | inactive | inactive | – | – |
| Cn1c(N)nc2c3cccnc3ccc21 | inactive | inactive | – | – |
| CC(C)CON=O | inactive | inactive | – | – |
| COc1ccc(C=O)cc1O | inactive | inactive | – | – |
| COc1cc2c(cc1OC)[C@@]13CCN4CC5=CCO[C@H]6CC(=O)N2[C@H]1[C@H]6[C@H]5C[C@H]43 | inactive | inactive | – | – |
| CON(C)C(=O)Nc1ccc(Br)cc1 | inactive | inactive | – | – |
| O=[N+]([O-])c1ccc([As](=O)(O)O)cc1 | inactive | inactive | – | – |
| FC(F)(F)c1cccc(C2=CCN(CCc3ccc4ccccc4c3)CC2)c1 | inactive | inactive | – | – |

| SMILES | Potency [1] | Potency [2] | viability change, negative = cytotoxic [1] | activity change, negative = cytotoxicity [2] |
| --- | --- | --- | --- | --- |
| C/C=C/c1ccc2c(c1)OCO2 | inactive | inactive | – | – |
| CCNc1nc(Cl)nc(NC(C)C)n1 | inactive | inactive | – | – |
| N#CCCC(Br)(C#N)CBr (configuration not stated) | inactive | inactive | – | – |
| C=C(C)[C@@H]1CC=C(C=O)CC1 | inactive | inactive | – | – |
| CCCCCCCCBr | inactive | inactive | – | – |
| CNC(=O)Oc1cccc(N=CN(C)C)c1 | inactive | inactive | – | – |
| CCCCCCCCC(=O)NCc1ccc(O)c(OC)c1 | inactive | inactive | – | – |
| CCOC(=O)C(c1c(O)c2ccccc2oc1=O)c1c(O)c2ccccc2oc1=O | inactive | inactive | – | – |
| O=C1CN=C(c2ccccc2)c2cc(Cl)ccc2N1CC1CC1 | inactive | inactive | – | – |
| [Cl-].[Cl-].[Cl-].[Yb+3] | inactive | inactive | – | – |
| CCCCC(CC)COP(=O)(Oc1ccccc1)Oc1ccccc1 (configuration not stated) | inactive | inactive | – | – |
| O=[N+]([O-])c1ccc(Cl)c(Cl)c1Cl | inactive | inactive | – | – |
| O=C(O)c1ccc2[nH]cc(CCCCN3CC=C(c4ccccc4)CC3)c2c1 | inactive | inactive | – | – |
| CC1C=[C-]C=C1.[C-]#[O+].[C-]#[O+].[C-]#[O+].[Mn] | inactive | inactive | – | – |
| CN(C)N=O | inactive | inactive | – | – |
| CCc1ccc(C2CCNCC2)cc1 | inactive | inactive | – | – |
| Oc1ccc(Cl)cc1Cc1ccccc1 | inactive | inactive | – | – |
| CCCCOC(=O)c1ccccc1C(=O)OCCCC | inactive | inactive | – | – |
| CCCCCCCCCCCCCCCl | inactive | inactive | – | – |
